# “And” between values parts separate entries of the source, which are not always exact repeats. Identical values can stand only once. The panel holds about 83,000 compounds, 20% with a hit somewhere; the sample as a whole holds those more often.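 In brief: 96-well plates, 48 h treatment, single concentration, percent growth endpoint.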 The source made the active and inactive calls. How the source made its calls: active means growth percent below 10; inactive means the rest.
# Legend:
# Assay in all cases: NCI-60 one-dose screen, 48 h (100 = growth as untreated, 0 = no growth, -100 = all killed)
# Conditions in all cases: 10 µM unless noted
# MOLT-4 leukemia = system: MOLT-4 leukemia
# SR leukemia = system: SR leukemia
# RPMI-8226 leukemia = system: RPMI-8226 leukemia
# OVCAR-8 ovarian = system: OVCAR-8 ovarian
# OVCAR-5 ovarian = system: OVCAR-5 ovarian
# OVCAR-4 ovarian = system: OVCAR-4 ovarian
# SK-OV-3 ovarian = system: SK-OV-3 ovarian
# IGROV1 ovarian = system: IGROV1 ovarian
# OVCAR-3 ovarian = system: OVCAR-3 ovarian
# HS 578T breast = system: HS 578T breast
# NCI/ADR-RES ovarian = system: NCI/ADR-RES ovarian
# T-47D breast = system: T-47D breast
# BT-549 breast = system: BT-549 breast
# MDA-MB-435 melanoma = system: MDA-MB-435 melanoma
# SW-620 colon = system: SW-620 colon
# MCF7 breast = system: MCF7 breast
# HCT-116 colon = system: HCT-116 colon
# KM12 colon = system: KM12 colon
# HCC-2998 colon = system: HCC-2998 colon
Compound,growth (MOLT-4 leukemia),growth (SR leukemia),growth (RPMI-8226 leukemia),growth (OVCAR-8 ovarian),growth (OVCAR-5 ovarian),growth (OVCAR-4 ovarian),growth (SK-OV-3 ovarian),growth (IGROV1 ovarian),growth (OVCAR-3 ovarian),growth (HS 578T breast),growth (NCI/ADR-RES ovarian),growth (T-47D breast),growth (BT-549 breast),growth (MDA-MB-435 melanoma),growth (SW-620 colon),growth (MCF7 breast),growth (HCT-116 colon),growth (KM12 colon),growth (HCC-2998 colon)
C=C[Se]CC(=O)/C=C/c1ccccc1,79.5% (inactive),58.7% (inactive),93.2% (inactive),59.5% (inactive),89.9% (inactive),95.3% (inactive),53% (inactive),104% (inactive),89.1% (inactive),66.1% (inactive),87.9% (inactive),82.3% (inactive),108% (inactive),83.7% (inactive),87.9% (inactive),87.2% (inactive),56.1% (inactive),26.6% (inactive),
O=P1(N(CCCl)CCCl)NCCCO1 (configuration not stated),96.8% (inactive),99% (inactive),103% (inactive),102% (inactive),108% (inactive),111% (inactive),111% (inactive),114% (inactive),121% (inactive),115% (inactive),108% (inactive),113% (inactive),106% (inactive),,102% (inactive),96.8% (inactive),104% (inactive),111% (inactive),100% (inactive)
O=[N+]([O-])c1cc(Cl)c(Cl)cc1Cl,102% (inactive) and 103% (inactive),86.5% (inactive) and 108% (inactive),97.4% (inactive) and 112% (inactive),108% (inactive),110% (inactive) and 99.6% (inactive),108% (inactive) and 113% (inactive),123% (inactive) and 110% (inactive),111% (inactive) and 109% (inactive),119% (inactive),95.9% (inactive),102% (inactive) and 104% (inactive),107% (inactive) and 108% (inactive),121% (inactive) and 119% (inactive),101% (inactive) and 107% (inactive),,99% (inactive) and 113% (inactive),107% (inactive) and 106% (inactive),109% (inactive) and 113% (inactive),94.2% (inactive) and 118% (inactive)
CC12CCC3C4CCC(=O)C=C4CCC3C1CC1CC(=O)OC12 (configuration not stated),95.6% (inactive),90.6% (inactive),94.3% (inactive),97.2% (inactive),107% (inactive),103% (inactive),101% (inactive),96.7% (inactive),101% (inactive),95.7% (inactive),101% (inactive),101% (inactive),107% (inactive),112% (inactive),102% (inactive),98.7% (inactive),97.1% (inactive),96% (inactive),110% (inactive)
C[C@]12CCc3sc(Nc4ccc(OC(F)(F)F)cc4)nc3C1=CC[C@@H]1[C@@H]2CC[C@]2(C)C(=O)CC[C@@H]12,4.15% (active),16.9% (inactive),2.88% (active),66.5% (inactive),91.9% (inactive),64% (inactive),69.9% (inactive),93.6% (inactive),37.4% (inactive),38.5% (inactive),81.6% (inactive),41.8% (inactive),53.5% (inactive),77.6% (inactive),,17.1% (inactive),7.77% (active),53.5% (inactive),
O=NN1CCCCC1,115% (inactive),106% (inactive),114% (inactive),111% (inactive),104% (inactive),110% (inactive),107% (inactive),116% (inactive),112% (inactive),97.3% (inactive),110% (inactive),102% (inactive),104% (inactive),118% (inactive),107% (inactive),90.8% (inactive),108% (inactive),104% (inactive),
COc1cc2c(c(OC)c1OC)-c1ccc(O)cc1[C@@H](NC(C)=O)CC2,34.5% (inactive) and -8.23% (active),15.1% (inactive) and -4.87% (active),25% (inactive) and -17.7% (active),15.7% (inactive) and 11.1% (inactive),33.2% (inactive) and 41.1% (inactive),19.3% (inactive),8.01% (active) and 6.47% (active),-24.2% (active) and 8.32% (active),-39.1% (active) and -30.9% (active),50.4% (inactive) and 29.5% (inactive),11.1% (inactive) and -2.64% (active),56.4% (inactive) and 64% (inactive),8.27% (active),-27.7% (active) and -47.4% (active),21.9% (inactive) and 20.7% (inactive),15.1% (inactive) and 6.46% (active),6.62% (active) and 4.98% (active),-17.3% (active) and -32.3% (active),
O=C(Cc1ccccc1)c1ccccc1,107% (inactive),100% (inactive),85.4% (inactive),108% (inactive),108% (inactive),99.3% (inactive),113% (inactive),110% (inactive),106% (inactive),90.3% (inactive),105% (inactive),100% (inactive),100% (inactive),102% (inactive),,92% (inactive),101% (inactive),99.8% (inactive),
C[C@]12CCc3nc(-c4ccc(O)c(O)c4)sc3C1=CC[C@@H]1[C@@H]2CC[C@]2(C)C(=O)CC[C@@H]12,45.4% (inactive),39.3% (inactive),9.9% (active),29.9% (inactive),112% (inactive),67.1% (inactive),89.7% (inactive),38.6% (inactive),87.5% (inactive),66.8% (inactive),73.7% (inactive),69% (inactive),58.1% (inactive),71.3% (inactive),55.4% (inactive),48.4% (inactive),26% (inactive),90.8% (inactive),
COc1cc(/C=C\[N+](=O)[O-])ccc1OCc1ccccc1,1.1% (active),-24.2% (active),-45.6% (active),52.9% (inactive),98.5% (inactive),85.3% (inactive),91.4% (inactive),7.94% (active),19.9% (inactive),42.9% (inactive),69.2% (inactive),49% (inactive),37.2% (inactive),20% (inactive),,9.62% (active),1% (active),23.6% (inactive),
O=S(OO)c1cc(Cl)c(O)c(Cl)c1 (configuration not stated),103% (inactive),95.1% (inactive),99.9% (inactive),101% (inactive),107% (inactive),89.9% (inactive),103% (inactive),104% (inactive),114% (inactive),104% (inactive),101% (inactive),87.6% (inactive),89.1% (inactive),97.1% (inactive),98.3% (inactive),78.6% (inactive),105% (inactive),108% (inactive),95.5% (inactive)
N#CCc1ccc(CC#N)cc1,99.9% (inactive),97.9% (inactive),98.8% (inactive),104% (inactive),104% (inactive),119% (inactive),98.5% (inactive),109% (inactive),110% (inactive),96.6% (inactive),110% (inactive),87.5% (inactive),95.9% (inactive),,96.7% (inactive),91.4% (inactive),98.6% (inactive),102% (inactive),108% (inactive)
O=C=Nc1ccc(Br)cc1,111% (inactive),98.5% (inactive),98.9% (inactive),107% (inactive),109% (inactive),98.5% (inactive),99.1% (inactive),112% (inactive),105% (inactive),106% (inactive),107% (inactive),92.2% (inactive),98.3% (inactive),108% (inactive),,97.8% (inactive),94.3% (inactive),105% (inactive),100% (inactive)
COC(=O)[C@@H](C)C[C@H](Cc1ccccc1)NC(=O)c1cccc([C@@H](C[C@H](C(C)C)N(C)C(=O)[C@@H](NC(=O)[C@H]2CCCCN2C)C2CC2)OC(C)=O)n1,14.6% (inactive),14.5% (inactive),25.4% (inactive),14.4% (inactive),38.2% (inactive),52% (inactive),1.39% (active),23.3% (inactive),-47.5% (active),27% (inactive),16.4% (inactive),63.1% (inactive),-17.1% (active),-25.4% (active),23% (inactive),14% (inactive),1.92% (active),-1.96% (active),13% (inactive)

# From PubChem BioAssay (NCI)
